According to ChEMBL document CHEMBL4513146, “CO-ADD screening of Karazin Kharkiv National University (Ukraine) compounds”:
Results with a measured potency or affinity are listed apart.

What was measured:
Staphylococcus aureus = conditions: Concentration 32 ug.mL-1;; ASSAY_TEST Inhibition of Bacterial Growth; detection method Absorption (OD600); MEDIA CAMHB; plate type 384well; NBS; CORNING #3640; time 18 hr
Escherichia coli = conditions: Concentration 32 ug.mL-1;; ASSAY_TEST Inhibition of Bacterial Growth; detection method Absorption (OD600); MEDIA CAMHB; plate type 384well; NBS; CORNING #3640; time 18 hr

SMILES	Inhibition (Staphylococcus aureus)	Inhibition (Escherichia coli)
Cc1ccc(-c2cc3c4nn(CC(=O)Nc5ccc(F)cc5Cl)c(=O)n4ccn3n2)cc1	-0.44%	-5.61%
COc1ccc(-c2cc3c4nn(CC(=O)Nc5cc(Cl)ccc5C)c(=O)n4ccn3n2)cc1	5.04%	1.53%
Cc1ccc(-c2ccc3nn(Cc4ccc(Cl)cc4)c(=O)n3n2)cc1C	-1.51%	-5.81%
Cc1cc2nn(CC(=O)NC(C)C)c(=O)n2c(-c2ccc(C(F)(F)F)cc2)n1	-8.3%	1.53%
O=C(Cn1nc2ccc(-c3ccccc3)nn2c1=O)Nc1cccc(Cl)c1	-4.62%	-11.73%
COc1cccc(-n2ccn3c(SCc4c(F)cccc4Cl)nnc3c2=O)c1	2.96%	-9.46%
CCOc1ccc(NC(=O)Cn2nc3c(Oc4ccc(C)cc4)nccn3c2=O)cc1	5.72%	-4.41%
Cc1ccccc1Oc1nccn2c(=O)n(CC(=O)Nc3ccc(Cl)c(Cl)c3)nc12	7.54%	-4.77%
CCOC(=O)c1ccccc1NC(=O)Cn1nc2c(Oc3ccc(C)cc3)nccn2c1=O	-14.8%	-17.92%
CCc1ccc(NC(=O)Cn2nc3cc(C)nc(Nc4ccc(C)c(F)c4)n3c2=O)cc1	-14.67%	-1.11%
COc1ccc(NC(=O)CSc2nnc3c(=O)n(-c4ccccc4)ccn23)cc1	-4.77%	-6.17%
COc1ccc(-c2noc(Cn3nc4ccc(-c5ccccc5)nn4c3=O)n2)cc1OC	7.44%	-3.1%
CC(C)CCNC(=O)Cn1nc2n(CC(C)C)c(=O)c3sccc3n2c1=O	4.95%	-1.56%
COc1ccc(-c2cc3c4nnc(SCC(=O)Nc5ccc(OC)c(Cl)c5)n4ccn3n2)cc1	3.66%	-2.1%
COc1cccc(-n2ccn3c(SCc4cccc(Cl)c4)nnc3c2=O)c1	12.15%	-0.34%
CCOc1ccc(-n2ccn3c(SC(C)C(=O)Nc4ccc5c(c4)OCCO5)nnc3c2=O)cc1 (configuration not stated)	14.02%	0.39%
COc1cc(OC)c(NC(=O)Cn2nc3c(Sc4ccc(C)cc4C)nccn3c2=O)cc1Cl	-8.98%	-14.71%
CCCn1c(=O)c2sccc2n2c(=O)n(CC(=O)c3ccc(OC)c(OC)c3)nc12	7.14%	-1.62%

SMILES	Inhibition (Staphylococcus aureus)	Inhibition (Escherichia coli)
CC(C)Cn1c(=O)c2ccc(C(=O)NC3CCCCC3)cc2n2c(=O)n(CC#N)nc12	8.84%	-0.16%
COc1cccc(-n2ccn3c(SCC(=O)c4ccc(OC)c(OC)c4)nnc3c2=O)c1	10.14%	2.93%
COc1cc(Cl)c(C)cc1NC(=O)Cn1nc2ccc(SC(C)(C)C)nn2c1=O	0.92%	3.96%
O=c1c2nnc(SCc3cccc(F)c3)n2ccn1-c1ccc(Br)cc1	15.11%	-3.12%
COc1cccc(-n2ccn3c(SCC(=O)Nc4ccc(Cl)cc4)nnc3c2=O)c1	16.43%	-13.45%
O=C(Cn1nc2c(Sc3cccc(F)c3)nccn2c1=O)N1CCN(c2ccccc2)CC1	1.07%	1.18%
Cc1nnc2c(S(=O)(=O)N(Cc3cccc(F)c3)c3cccc(F)c3)cccn12	18.57%	0.97%
COc1cccc(Oc2nccn3c(=O)n(CC(=O)Nc4ccc(Br)cc4F)nc23)c1	14.87%	-0.07%
CC1CCCN(c2nccn3c(=O)n(CC(=O)Nc4ccc5c(c4)OCO5)nc23)C1 (configuration not stated)	-13.51%	-11.79%
CCOc1ccccc1NC(=O)Cn1nc2c(Oc3ccccc3)nccn2c1=O	5.93%	-3.4%
CCCCc1ccc(NC(=O)CSc2nc3ccccc3n3c(CC)nnc23)cc1	10.38%	-2.23%
COc1cccc(CNC(=O)Cn2nc3c4cc(-c5cc(C)ccc5C)nn4ccn3c2=O)c1OC	2.74%	-0.3%
COc1cccc(CSc2nnc3c(=O)n(-c4ccccc4OC)ccn23)c1	-2.45%	1.01%
Cc1cc(C)cc(N(Cc2ccc(Cl)cc2)S(=O)(=O)c2cccn3c(C)nnc23)c1	9.89%	-11.68%
CCC(Sc1nnc2c(=O)n(-c3cccc(OC)c3)ccn12)C(=O)Nc1ccccc1C (configuration not stated)	-3.13%	-2.17%
COc1ccc(NC(=O)c2ccc3nn(CC(=O)Nc4ccc(C(C)C)cc4)c(=O)n3c2)cc1	9.69%	-3.43%
Cc1nnc2c(S(=O)(=O)N(Cc3cccc(F)c3)c3ccc(C(C)C)cc3)cccn12	15.47%	-0.86%
Cc1cccc(NC(=O)Cn2nc3c4cc(-c5ccc(F)cc5)nn4ccn3c2=O)c1C	-2.18%	-5.27%
